Records with an inconclusive call do not appear. The source made the active and inactive calls. Calls come from the whole dose curve.
The compounds below were run against Retinoic acid receptor RXR-alpha (Homo sapiens) (UniProt P19793) (assay: qHTS assay to identify small molecule agonists of the RXR signaling pathway (AID 1159527; note: nearly all actives have a fitted effect of over 35% in size)). Conditions: HEK293T RXRa-UAS-bla, beta-lactamase ratio, 16 h; series mostly up to 76.8 µM; activation: at the top concentration.
Text: U.S. Tox21 Program National Center for Advancing Translational Sciences [NCATS] NIH Chemical Genomics Center [NCGC] U.S. Environmental Protection Agency [EPA] National Institutes of Environmental Health Sciences [NIEHS] National Toxicology Program [NTP] U.S. Food and Drug Administration [FDA] Tox21 Assay Overview: The Retinoid X receptor (RXR), a nuclear hormone receptor expressed in liver, spleen, placenta, epidermis, central nervous system. These receptors are able to form homo and heterodimers with other nuclear receptors and due to this heterodimerizing ability, RXR functions as master regulators producing diverse physiological effects. Three subtypes of RXR exist; alpha, beta and gamma. Retinoid X receptor alpha (RXR-alpha) has potential roles in metabolic signaling pathways, skin alopecia, dermal cysts, cardiac development, insulin sensitization etc. Therefore screening environmental chemicals on RXR-alpha signaling can be used for the studies focused on such therapeutic applications. For quantification of RXR-alpha ligands signaling, GeneBLAzer RXR alpha-UAS-bla HEK 293T (Life Technologies, Carlsbad, CA) cells containing a beta-lactamase reporter-gene under control of Retinoid X receptor-alpha response element were used to screen Tox21 10K library.
Tox21 Assay Protocol Summary: RXR-alpha HEK 293T cells were dispensed at 2,000 cells/6 uL of assay medium containing 2% charcoal-stripped FBS using a Multidrop Combi (ThermoFisher Scientific, Waltham, MA) dispenser. The assay was performed in black wall/clear-bottom 1536-well plates (Greiner Bio-One North America Inc. Monroe, NC). 9-cis retinoic acid was used as a positive control in the agonist mode screen. After the assay plates were incubated at 37 C and 5% CO2 for 5 hr, 23 nL of compounds dissolved in DMSO, positive controls or DMSO only were transferred to the assay plate by a Pintool station (Kalypsys, San Diego, CA). The assay plates were incubated at 37 C and 5% CO2 for 16 hr. One uL of LiveBLAzer B/G FRET substrate (Life Technologies) was added using a Flying Reagent Dispenser (Aurora Discovery, San Diego, CA) and the plates were incubated at room temperature for 2 hr. Fluorescence intensity (405 nm excitation, 460/530 nm emission) was measured using an Envision plate reader (PerkinElmer, Shelton, CT).
% is set by controls: 0 for no effect and ±100 for the full control effect; potency is the fitted concentration of half-maximal effect.

Retinoic acid receptor RXR-alpha (Homo sapiens), sequence (P19793 whole entry, looked up): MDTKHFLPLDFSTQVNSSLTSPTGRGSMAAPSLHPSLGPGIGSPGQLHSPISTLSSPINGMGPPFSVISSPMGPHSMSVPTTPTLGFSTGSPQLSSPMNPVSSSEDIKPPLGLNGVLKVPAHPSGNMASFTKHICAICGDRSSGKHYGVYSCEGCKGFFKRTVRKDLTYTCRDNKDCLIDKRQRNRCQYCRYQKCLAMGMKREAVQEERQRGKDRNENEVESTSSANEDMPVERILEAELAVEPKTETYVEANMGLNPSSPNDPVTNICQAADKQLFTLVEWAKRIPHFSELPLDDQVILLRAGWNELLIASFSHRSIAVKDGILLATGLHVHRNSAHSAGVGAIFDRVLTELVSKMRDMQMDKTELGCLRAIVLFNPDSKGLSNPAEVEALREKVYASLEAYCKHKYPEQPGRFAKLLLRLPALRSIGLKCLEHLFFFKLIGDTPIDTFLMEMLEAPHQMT

Row | Compound | activation | Potency
1 | Cc1ccc(S(=O)(=O)NC(=O)NC2CCCCC2)cc1 | 3.82% [at 35.3 µM] (inactive) | –
2 | O=C1[C@@H]2[C@H]3CC[C@H](C3)[C@@H]2C(=O)N1CCCCN1CCN(c2ncccn2)CC1 | 0.911% [at 35.3 µM] (inactive) | –
3 | COc1ccc(C)cc1 | 1.23% (inactive) | –
4 | ClC1=C(Cl)C1(Cl)Cl | -8.85% (inactive) | –
5 | Cc1cc(CCC(=O)OCCOCCOCCOC(=O)CCc2cc(C)c(O)c(C(C)(C)C)c2)cc(C(C)(C)C)c1O | -13.3% (inactive) | –
6 | CC12CC3CC(C)(C1)CC(N)(C3)C2 | -9.74% [at 35.3 µM] (inactive) | –
7 | SCCc1cnccn1 | -10.4% (inactive) | –
8 | CCC(CO)(CO)CO | 4.49% (inactive) | –
9 | Nc1ccc(N=Nc2ccc(N)cc2)cc1 | -7.94% [at 35.3 µM] (inactive) | –
10 | CCOC(=O)c1ccc(NC(=O)CN2CCCCC2)cc1 | -6.23% [at 35.3 µM] (inactive) | –
11 | O=C(O)CCS | 0.72% (inactive) | –
12 | O=S(=O)(O)CO | 3.85% (inactive) | –
13 | CC(=O)NNC(C)=O | 1.35% (inactive) | –
14 | N[C@@H](Cc1cc(I)c(O)c(I)c1)C(=O)O | 13.8% [at 35.3 µM] (inactive) | –
15 | CC(=O)OCC1=C(C(=O)O)N2C(=O)[C@@H](NC(=O)CSc3ccncc3)[C@H]2SC1 | -3.02% [at 35.3 µM] (inactive) | –
16 | CC(=O)N[C@@H](Cc1ccc(O)cc1)C(=O)O | -0.0487% [at 35.3 µM] (inactive) | –
17 | CCCCCCC(O)CCOC(C)=O (stereo not given) | -1.34% [at 200 µM] (inactive) | –
18 | [Cl][Nd]([Cl])[Cl] | -8.91% (inactive) | –
19 | CC(=O)NCCO | 12.2% (inactive) | –
20 | CCCCCCCCCCCCCCN(C)C | 7.58% [at 15.8 µM] (inactive) | –

Row | Compound | activation | Potency
21 | O=C(c1ccccc1)C1CCC1 | 7.31% (inactive) | –
22 | CC(=O)C(=O)CC(C)C | 1.53% (inactive) | –
23 | C[C@@H]1[C@H](O)[C@@H](C)/C=C/C=C\C=C\C=C\C=C\C=C\C=C\[C@H](O[C@@H]2O[C@H](C)[C@@H](O)[C@H](N)[C@@H]2O)C[C@@H]2O[C@](O)(C[C@@H](O)C[C@@H](O)[C@H](O)CC[C@@H](O)C[C@@H](O)CC(=O)O[C@H]1C)C[C@H](O)[C@H]2C(=O)O (stereo in doubt) | -1.65% (inactive) | –
24 | CCOC(=O)c1c(N)sc2c1CCN(Cc1ccccc1)C2 | -5.65% [at 35.3 µM] (inactive) | –
25 | CCOc1ncc(F)c(=O)[nH]1 | -0.0793% [at 35.3 µM] (inactive) | –
26 | CCNc1nc(N)nc(Cl)n1 | – | 5.49 µM (active)
27 | CCN(CC)CCOC(=O)C(c1ccccc1)c1ccccc1 | 6.17% [at 35.3 µM] (inactive) | –
28 | CC(C)(C)NCC(O)COc1cccc2c1C[C@H](O)[C@H](O)C2 (stereo not given in full) | 6.14% [at 35.3 µM] (inactive) | –
29 | O=C(C(=O)c1ccco1)c1ccco1 | 0.566% (inactive) | –
30 | Cc1ccc(N(CC2=NCCN2)c2cccc(O)c2)cc1 | -10.2% [at 35.3 µM] (inactive) | –
31 | CC1C(C)(C)C2=C(C(=O)CCC2)C1(C)C (stereo not given) | 6.38% (inactive) | –
32 | Cc1ccc2c(c1[N+](=O)[O-])C(=O)c1ccccc1C2=O | 0.784% [at 35.3 µM] (inactive) | –
33 | CCc1ccc(C)cc1 | -3.11% (inactive) | –
34 | Cc1c[nH]c2ccccc12 | 0.877% [at 35.3 µM] (inactive) | –
35 | O=C(O)c1ccc(O)cc1O | -0.184% (inactive) | –
36 | CC(C)N(C)C | -3.44% (inactive) | –
37 | CC(CN(CCN(CC(C)OCCO)CC(C)OCCO)CC(C)OCCO)OCCO (stereo not given) | -5.82% (inactive) | –
38 | Cc1cccc(C)c1NC(=O)c1cc(S(N)(=O)=O)c(Cl)cc1O | 6.73% [at 35.3 µM] (inactive) | –
39 | C=Cc1ccc(OC(C)=O)cc1 | 4.24% (inactive) | –
40 | Cc1cc(CCCOc2c(C)cc(-c3noc(C(F)(F)F)n3)cc2C)on1 | -6.36% [at 35.3 µM] (inactive) | –

From PubChem BioAssay (Tox21)
